Columns and labels:
Assay type in all cases: functional
[1] = biological target: Solute carrier family 2, facilitated glucose transporter member 1 (Homo sapiens) (UniProt P11166); assay: ST_JUDE_LEISH: Cytotoxicity at 2uM final concentration against transgenic Leishmania Mexicana promastigotes LmGLUT1 that are glucose transport deficient and complemented with the human glucose transporter GLUT1. Activity is measured by DNA content using SYBR green in vitro
[2] = biological target: Hexose transporter 1 (Plasmodium falciparum) (UniProt O97467); assay: ST_JUDE_LEISH: Cytotoxicity at 2uM final concentration against transgenic Leishmania Mexicana promastigotes LmPfHT that are glucose transport deficient and complemented with the Plasmodium falciparum hexose transporter. Activity is measured by DNA content using SYBR green in vitro
[3] = biological target: Glucose transporter (Leishmania mexicana) (UniProt O61059); assay: ST_JUDE_LEISH: Cytotoxicity at 2uM final concentration against transgenic Leishmania Mexicana promastigotes LmGT2 that are glucose transport deficient and complemented with the L. Mexicana glucose transporter 2. Activity is measured by DNA content using SYBR green in vitro

Chain of Solute carrier family 2, facilitated glucose transporter member 1 (Homo sapiens) (P11166 whole entry): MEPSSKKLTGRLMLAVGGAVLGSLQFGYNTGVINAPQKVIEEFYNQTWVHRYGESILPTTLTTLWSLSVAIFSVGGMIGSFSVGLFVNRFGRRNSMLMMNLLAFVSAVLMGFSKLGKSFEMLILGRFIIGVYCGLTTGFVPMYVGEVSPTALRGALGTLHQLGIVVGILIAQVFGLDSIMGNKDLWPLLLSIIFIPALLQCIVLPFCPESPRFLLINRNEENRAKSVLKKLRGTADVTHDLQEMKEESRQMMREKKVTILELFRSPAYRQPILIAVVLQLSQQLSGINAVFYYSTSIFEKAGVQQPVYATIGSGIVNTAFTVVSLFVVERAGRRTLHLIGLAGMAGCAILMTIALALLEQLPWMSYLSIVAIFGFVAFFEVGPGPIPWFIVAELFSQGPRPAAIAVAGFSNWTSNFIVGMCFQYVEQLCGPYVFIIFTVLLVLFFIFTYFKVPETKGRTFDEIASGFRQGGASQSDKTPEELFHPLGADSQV

Row | Compound | inhibition [1] [%] | inhibition [2] [%] | inhibition [3] [%]
1 | Cc1[nH]c(C)c(-c2ccc(Oc3ccc(Cl)cc3)cc2)c(=O)c1Br | -0.61 | 0.25 | -0.13
2 | COc1ccc2nccc([C@@H](O)CN3CCC(NC(=O)c4ccc5nc(-n6cccc6)sc5c4)CC3)c2c1 | 6.02 | 5.93 | 4.22
3 | N=C(N)NN=Cc1c2ccccc2c(Cl)c2c(Cl)cccc12 | 24.6 | 26.2 | 10.2
4 | CN1CCN(c2cc3c(cc2Cl)CCN3C(=O)Cc2ccc(NC(=O)Nc3cccc4ccccc34)cc2)CC1 | 0.87 | 1.55 | -1.64
5 | Cc1nc(N)nc(N)c1-c1ccc(Cl)cc1 | 3.05 | 2.21 | 2.37
6 | CCCC(=O)Nc1ccc(OCCCCN(Cc2ccccc2C(F)(F)F)c2ccc(C(F)(F)F)c(C#N)c2)cc1 | 6.19 | 5.86 | 5.58
7 | CN1CCC(NCc2cccc(-c3ccc(S(=O)(=O)NCCc4ccccn4)cc3)c2)CC1 | 3.76 | 2.04 | -2.17
8 | Cc1noc(C)c1-c1ccc2c(Nc3cccc4c3-c3ccccc3C4=O)c(C(=O)NCc3ccccc3I)cnc2c1 | 3.15 | 2.33 | 6.11
9 | CCNc1cc(C)nc(Nc2ccc(NC(=O)c3ccccc3Br)cc2)n1 | 8.09 | 9.16 | 4.36
10 | CC1=C(C(=O)Nc2cc3cn[nH]c3cc2F)C(c2ccc(Cl)c(NS(C)(=O)=O)c2)CC(=O)N1 (configuration not stated) | -2.07 | -0.1 | -2.27
11 | COc1ccc2c(=NN=Cc3ccc(F)cc3)cc(C)[nH]c2c1 | 12.2 | 11 | 11.6
12 | N=c1cc(C=Cc2ccc(O)cc2)[nH]c2ccccc12 | 2.26 | 4.1 | 3.12
13 | COc1cc(N(Cc2ccc(F)cc2)C(=O)c2ccc(-c3ccccc3)cc2)ccc1OCCN1CCCC1 | 9.7 | 5.41 | 7.12
14 | COc1ccc(-n2nc(C(=O)NCc3ccccc3OC)c3ccccc3c2=O)cc1 | 8.08 | 6.04 | 2.98
15 | CO/C(=C\C=C\c1cc2cc(Cl)c(Cl)cc2[nH]1)C(=O)NCCCN1CCCC[C@@H]1C | 3.54 | 2.51 | -0.72
16 | OCCNc1nc(Nc2cccc(O)c2)nc2ccccc12 | 4.65 | 3.14 | 4.01
17 | CC1CCc2sc(-c3nnc(SC(C)C(=O)N4CCCC4)o3)cc2C1 (configuration not stated) | 2.14 | 1.29 | -4.77

Row | Compound | inhibition [1] [%] | inhibition [2] [%] | inhibition [3] [%]
18 | CC1(C)NC(=N)N=C(NOCC=Cc2ccccc2)N1 | 3.05 | 2.87 | 3.12
19 | O=C(Nc1ccc(OC2CCN(Cc3ccc(F)cc3)C2)c(Cl)c1)c1ccco1 (configuration not stated) | 3.67 | 3.44 | 3.01
20 | CCN(CC)/C(=N\C(=N)NCCCCCCNC(=N)/N=C(\Nc1ccc(Cl)cc1)N(CC)CC)Nc1ccc(Cl)cc1 | 0.25 | -0.21 | -0.92
21 | Cc1cc(N2CCN(C)CC2)nc2ccc(NC(=O)Cc3cccc(C(F)(F)F)c3)cc12 | 2.34 | 1.8 | 5.56
22 | COc1ccc(Nc2nccc(N3CCC(NC(=O)c4cccc(C#N)c4)C3)n2)cc1 (configuration not stated) | 2.52 | 4.34 | 3.91
23 | COc1ccc2c(OC)c(CNCCCCCCNCc3ccc4cc(OC)ccc4c3OC)ccc2c1 | 106 | 107 | 107
24 | Brc1cccc(Nc2nccc(Nc3ccc(Oc4ccccc4)cc3)n2)c1 | 6.01 | 5.97 | -0.46
25 | O=C(NC1CCC(N2CCN(c3cccc(C(F)(F)F)c3)CC2)CC1)c1cc2ccccc2[nH]1 (configuration not stated) | 8.24 | 6.44 | 5.57
26 | O=C(Nc1ccc(Cl)cc1)c1ccc(CN2CCCN(Cc3cccc(O)c3)CC2)cc1 | 1.65 | 1.35 | 2.47
27 | Cc1nc(-c2nc(NCCc3cnccn3)ncc2-c2ccsc2)sc1C | 0.04 | 0.59 | -2.39
28 | CN1CCN(c2ccc(Nc3ncc(C#N)c(Nc4ccccc4C(N)=O)n3)cc2)CC1 | 75.6 | 81.4 | 55.1
29 | Nc1nccc(-c2ccc3c(/C=C/c4ccccc4)cnc(N)c3c2)n1 | 18.2 | 24.5 | 0.5
30 | COc1cccc2cc(C(=O)N[C@@H](CC(C)C)C(=O)N[C@H](C=NNC(=O)OC(C)(C)C)CC(C)C)oc12 | 2.6 | 1.47 | 0.48
31 | CCCNCc1ccc(-c2ccc(CN(CCOC)C(=O)c3ccco3)cc2)nc1 | 0.5 | 0.17 | 2.77
32 | O=S(=O)(NCCN1CCCC1)c1cccc(-c2ccc(CNCc3ccccc3)cc2)c1 | 5.11 | 2.05 | 2.83
33 | COc1ccc2nccc([C@@H](O)CN3CCC(NCc4cc5c(Cl)cccc5[nH]4)CC3)c2c1 | 10.6 | 14.7 | 2.34
34 | CCNc1cc(C(=O)N[C@@H](Cc2ccccc2)[C@H](O)CNC2CCC(C)(C)CC2)cc(N2CCCCS2(=O)=O)c1 | 3.16 | 1.73 | 1.22

Reference: ChEMBL document CHEMBL3433997, “St. Jude Leishmania screening dataset” (2016)
